Records with an inconclusive call do not appear. Some compounds were tested as several samples or in several runs, with calls that do not always agree. Calls of active or inactive are those of the source. Calls follow the shape of the full dose curve.
Test: Primary qHTS to identify inhibitors of SARS-CoV-2 cell entry (AID 1645846); also: nearly all actives have a fitted effect of over 45% in size
Conditions: SARS-CoV-2 pseudovirus cell entry assay, luminescence; activity change, negative = inhibition: at 57.1 µM (top of the series) unless noted; series mostly up to 57.1 µM
Procedure, shortened: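 HEK293-ACE2 (Expi293F, stable hACE2), 1500 cells/well, o/n 37C; cpd 23 nL pin, 1 h; MLV-PP w/ SARS-CoV-2-S (Wuhan-Hu-1, Δ19 C-term); 48 h 37C; Bright-Glo luminescence; normalized vs S-PP and bald PP.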
Potency is read from the fitted curve at half-maximal effect.

Structure (SMILES)	Potency	activity change, negative = inhibition [%]
O[C@@H](COc1cccc2ncccc12)CN1CCN(C2c3ccccc3[C@@H]3[C@H](c4ccccc42)C3(F)F)CC1 (some centres undefined)	28.2 µM (active)	
CCCCCCOC(=O)NC(=N)c1ccc(NCc2nc3cc(C(=O)N(CCC(=O)OCC)c4ccccn4)ccc3n2C)cc1	22.4 µM (active)	-62
CCCCC(CC)COC(=O)C(C#N)=C(c1ccccc1)c1ccccc1 (centres undefined)		-96.1
CN(C(=O)c1c(O)c2ccccc2n(C)c1=O)c1ccccc1		-55.9
O=c1[nH]c(=O)n([C@H]2C[C@H](O)[C@@H](CO)O2)cc1C(F)(F)F		-93.8
CCOC(=O)C1=C(C)NC(C)=C(C(=O)OCC)C1c1ccccc1/C=C/C(=O)OC(C)(C)C	25.1 µM (active)	
Oc1c(Cl)cc(Cl)cc1Sc1cc(Cl)cc(Cl)c1O	20 µM (active)	
CCCSS/C(CCO)=C(\C)N(C=O)Cc1cnc(C)nc1N		-57.5
